The values below come from PubChem BioAssay (NCI).

Among the test systems are HCT-15 colon; HT29 colon; SNB-75 CNS; SNB-19 CNS; U251 CNS; PC-3 prostate; UACC-62 melanoma; SK-MEL-28 melanoma; EKVX NSCLC; UO-31 renal; TK-10 renal; ACHN renal; CAKI-1 renal; CCRF-CEM leukemia.
Holding throughout (experiment): NCI-60 one-dose screen, 48 h (100 = growth as untreated, 0 = no growth, -100 = all killed)
A further test has as its system SK-MEL-5 melanoma. Conditions: 10 µM unless noted.
In the next test the test system is LOX IMVI melanoma. Conditions: 10 µM unless noted.
A further test relates to SK-MEL-2 melanoma. Conditions: 10 µM unless noted.
The subject of a further test is SN12C renal. The following applies: 10 µM unless noted.
A further test relates to A498 renal. Conditions: 10 µM unless noted.
For the next test, the system named is MOLT-4 leukemia. The following applies: 10 µM unless noted.

Several values for one entry are separate records, joined by “and”; a condition that tells them apart may be missing. Equal entries are not always repeated. About 83,000 compounds went through this panel and 20% of them were active in at least one assay; those are over-represented in the sample as a whole.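 Method: cells in 96-well plates; compound added at one concentration; 48 h incubation; percent growth measured; values under 10 scored active.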 Activity calls are given as the source filed them.

`Oc1c(Cl)cc(Cl)cc1Sc1cc(Cl)cc(Cl)c1O`: the growth is 8.23% (active) and 78.1% (inactive) in the test with HCT-15 colon (10 µM unless noted); 66.2% (inactive) and 15.8% (inactive) and 108% (inactive) in the test on HT29 colon (10 µM unless noted); 97.2% (inactive) and 55.2% (inactive) and 100% (inactive) with SNB-75 CNS (10 µM unless noted); 43.4% (inactive) and -0.0882% (active) and 74.5% (inactive) in the test on SNB-19 CNS (10 µM unless noted); 48.8% (inactive) and 8.95% (active) and 71.5% (inactive) in the test on U251 CNS (10 µM unless noted); 10.7% (inactive) and 1.87% (active) and 48% (inactive) with PC-3 prostate (10 µM unless noted). In addition, the growth is 48% (inactive) and 51% (inactive) with SK-MEL-5 melanoma; 19.1% (inactive) and -29% (active) and 50.2% (inactive) with UACC-62 melanoma (10 µM unless noted); 80.7% (inactive) and 41.3% (inactive) and 96% (inactive) in the test on LOX IMVI melanoma; 58.3% (inactive) and 27.8% (inactive) and 95.3% (inactive) in the test on SK-MEL-28 melanoma (10 µM unless noted); -21.7% (active) and -41% (active) and 79.7% (inactive) with SK-MEL-2 melanoma; 50% (inactive) and 23.4% (inactive) and 89% (inactive) with EKVX NSCLC (10 µM unless noted). Moreover, the growth in the test on SN12C renal is 26.8% (inactive) and -26.6% (active) and 72.8% (inactive); in the test on UO-31 renal (10 µM unless noted) it was 73.2% (inactive) and 36.9% (inactive) and 85.2% (inactive); in the test with TK-10 renal (10 µM unless noted) it was 46.9% (inactive) and -11.2% (active) and 87.2% (inactive); in the test with ACHN renal (10 µM unless noted), 15.2% (inactive) and 105% (inactive); in the test with CAKI-1 renal (10 µM unless noted), 17.9% (inactive) and 11.7% (inactive) and 62.8% (inactive); in the test with A498 renal, 54.4% (inactive) and 42.3% (inactive) and 69.5% (inactive). Also, the growth in the test with CCRF-CEM leukemia (10 µM unless noted) was 23.1% (inactive) and 9.78% (active) and 61.2% (inactive); in the test with MOLT-4 leukemia it was 38.7% (inactive) and 16.2% (inactive) and 91% (inactive).

Take `c1ccc(NCc2ccc3c(c2)OCO3)cc1`: the growth was 108% (inactive) and 93% (inactive) with HCT-15 colon (10 µM unless noted); 103% (inactive) and 104% (inactive) in the test on HT29 colon (10 µM unless noted); 89.7% (inactive) and 95.8% (inactive) with SNB-75 CNS (10 µM unless noted); 99% (inactive) in the test with SNB-19 CNS (10 µM unless noted); 99.3% (inactive) and 93.3% (inactive) with U251 CNS (10 µM unless noted); 96.1% (inactive) and 93.6% (inactive) in the test with PC-3 prostate (10 µM unless noted). Also, the growth in the test with SK-MEL-5 melanoma was 100% (inactive); in the test on UACC-62 melanoma (10 µM unless noted), 110% (inactive) and 100% (inactive); with LOX IMVI melanoma, 106% (inactive) and 98.9% (inactive); in the test with SK-MEL-28 melanoma (10 µM unless noted), 120% (inactive) and 105% (inactive); with SK-MEL-2 melanoma, 106% (inactive) and 105% (inactive); in the test on EKVX NSCLC (10 µM unless noted) it was 107% (inactive). Moreover, the growth in the test on SN12C renal is 105% (inactive) and 100% (inactive); in the test with UO-31 renal (10 µM unless noted) it was 78.7% (inactive) and 83% (inactive); in the test on TK-10 renal (10 µM unless noted), 102% (inactive) and 99.7% (inactive); in the test with ACHN renal (10 µM unless noted), 109% (inactive) and 97.4% (inactive); in the test with CAKI-1 renal (10 µM unless noted), 96.8% (inactive) and 101% (inactive); in the test with A498 renal, 101% (inactive) and 86.9% (inactive). The growth in the test on CCRF-CEM leukemia (10 µM unless noted) is 101% (inactive) and 92.3% (inactive); in the test on MOLT-4 leukemia, 95.7% (inactive) and 97.2% (inactive).

Take `O=S1(=O)CC(Br)C(Br)C1` (stereo not drawn): the growth was 49.1% (inactive) and 61.1% (inactive) with HCT-15 colon (10 µM unless noted); 27.7% (inactive) and 79% (inactive) in the test on HT29 colon (10 µM unless noted); 100% (inactive) and 88.8% (inactive) in the test with SNB-75 CNS (10 µM unless noted); 98.7% (inactive) and 97.2% (inactive) in the test on SNB-19 CNS (10 µM unless noted); 98% (inactive) and 97% (inactive) in the test with U251 CNS (10 µM unless noted); 86.3% (inactive) and 92.6% (inactive) in the test with PC-3 prostate (10 µM unless noted). In addition, the growth with SK-MEL-5 melanoma is 93.2% (inactive) and 99.2% (inactive); with UACC-62 melanoma (10 µM unless noted) it was 86.5% (inactive) and 93.4% (inactive); in the test with LOX IMVI melanoma, 81.3% (inactive) and 38.4% (inactive); in the test on SK-MEL-28 melanoma (10 µM unless noted) it was 80.8% (inactive) and 106% (inactive); in the test on SK-MEL-2 melanoma, 82.4% (inactive) and 83.3% (inactive); in the test with EKVX NSCLC (10 µM unless noted), 93.9% (inactive). The growth in the test with SN12C renal is 93.2% (inactive) and 88.3% (inactive); in the test with UO-31 renal (10 µM unless noted), 64.9% (inactive) and 77% (inactive); in the test on TK-10 renal (10 µM unless noted) it was 40% (inactive) and 63.8% (inactive); in the test with ACHN renal (10 µM unless noted), 42.2% (inactive) and 69.8% (inactive); in the test on CAKI-1 renal (10 µM unless noted), 45.1% (inactive) and 65.5% (inactive); in the test on A498 renal, 112% (inactive). In the test on CCRF-CEM leukemia (10 µM unless noted), the growth was 33.7% (inactive).

Regarding `CC(C)(C)c1cc(NC(=O)Cc2ccc(-c3cnc4cc(-c5cnn(CCN6CCOCC6)c5)ccc4n3)cc2)no1`, the growth in the test on HCT-15 colon (10 µM) was 9.24% (active); with HCT-15 colon (30 µM) it was 7.76% (active); with HT29 colon (10 µM), 25.9% (inactive); with HT29 colon (30 µM) it was 31.2% (inactive); with SNB-75 CNS (10 µM), -0.488% (active); in the test with SNB-75 CNS (30 µM) it was -1.06% (active). Further, the growth is 42.4% (inactive) with SNB-19 CNS (10 µM); 44% (inactive) with SNB-19 CNS (30 µM); 22.1% (inactive) with U251 CNS (10 µM); 33.4% (inactive) with U251 CNS (30 µM); 24.7% (inactive) with PC-3 prostate (10 µM); 23.9% (inactive) in the test with PC-3 prostate (30 µM). The growth with SK-MEL-5 melanoma was 9.52% (active); in the test on UACC-62 melanoma (10 µM), 16.3% (inactive); in the test on UACC-62 melanoma (30 µM), 19.6% (inactive); with SK-MEL-28 melanoma (10 µM), 29.4% (inactive); in the test with SK-MEL-28 melanoma (30 µM), 30.3% (inactive); with EKVX NSCLC (10 µM) it was 26.9% (inactive). In addition, the growth was 19.1% (inactive) in the test with EKVX NSCLC (30 µM); 1.27% (active) in the test on UO-31 renal (10 µM); 3.63% (active) in the test with UO-31 renal (30 µM); 34.9% (inactive) with TK-10 renal (10 µM); 40.8% (inactive) in the test on TK-10 renal (30 µM); 5.88% (active) in the test with ACHN renal (10 µM). For the same compound, the growth with ACHN renal (30 µM) was 8.72% (active); in the test with CAKI-1 renal (10 µM), 1.21% (active); in the test with CAKI-1 renal (30 µM), 3.67% (active); in the test on CCRF-CEM leukemia (10 µM), 15.5% (inactive); in the test on CCRF-CEM leukemia (30 µM) it was 10.4% (inactive).
